Holding throughout (experiment): NCI-60 one-dose screen, 48 h (100 = growth as untreated, 0 = no growth, -100 = all killed)
What all share (conditions): 10 µM unless noted

The subject of assay [1] is SR leukemia.
Assay [2] relates to RPMI-8226 leukemia.
The test system of assay [3] is OVCAR-8 ovarian.
For assay [4], the system named is OVCAR-5 ovarian.
The subject of assay [5] is OVCAR-4 ovarian.
Assay [6] deals with IGROV1 ovarian.
In assay [7] the test system is OVCAR-3 ovarian.
Assay [8] has as its system HS 578T breast.
For assay [9], the system named is NCI/ADR-RES ovarian.
For assay [10], the system named is SK-OV-3 ovarian.

Compounds without any hit were thinned out: in the full panel of roughly 83,000, 20% have a hit.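 The test compound was applied at a single concentration to cells in 96-well plates for 48 hours, and percent growth was recorded.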 A number with no mark means an inactive call. Calls of active or inactive are those of the source. Rule for the calls: active = growth percent below 10; inactive = the rest.

In the case of `COc1cccc2cc(-c3cc4ccccc4[nH]3)c(=NC(=O)c3ccc(Cl)cc3)oc12`, the growth is 62.7% in assay [1]; 76.1% in assay [2]; 53.8% in [3]; 85.9% in assay [4]; 66.8% in [5]; 53.7% in assay [6]. For the same molecule, the growth was 67% in [7], 70.8% in assay [8] and 53% in assay [9].
In the case of `COC(=O)C(CC(=O)c1ccc(-c2ccccc2)cc1)c1ccccc1` (centres undefined), the growth in assay [1] was 24.2%; in [2], 88.3%; in [3], 77.5%; in assay [4], 84.1%; in assay [5], 71.6%; in assay [10], 85.2%. Also, the growth is 10.6% in [7] and 17.5% in assay [9].
On to `Cc1oc2nc[nH]c(=O)c2c1C(=O)/C=C/c1ccc(Cl)cc1`, for which the growth is -30.6% (active) in [1]; -14.1% (active) in assay [2]; 15.8% in [3]; 34.5% in assay [4]; 29.8% in assay [5]; 38.9% in assay [6]. The results for the growth in assay [7], in assay [8] and in assay [9] were 4.32% (active), 60.5% and 10.4%, respectively.
Turning to `C#CCN1C(=O)/C(=c2\sc3n(c2=O)NC2C(N=3)N(CC)C(=O)N2CC)c2ccccc21` (centres undefined), the growth was 15.5% in assay [1]; 59.3% in assay [2]; 66.9% in assay [3]; 73.8% in assay [4]; 51.9% in [5]; 66% in assay [6]. Besides, the growth was 23.1% in assay [7], 56.6% in assay [8] and 41.7% in [9].
For `Cc1cccc(-n2c(C)nc3ccc(NC(=O)NCCCl)cc3c2=O)c1`, the growth is 95.9% in assay [1]; 97.6% in assay [2]; 107% in [3]; 107% in [4]; 107% in assay [5]; 102% in assay [6]. Besides, the growth in assay [7] was 105%; in assay [8], 99.4%; in [9], 95.5%.
`Clc1ccc([I+]c2ccc(Cl)cc2Cl)c(Cl)c1`: the growth in assay [1] was 22.8%; in assay [2] it was -25.7% (active); in [3] it was -1.2% (active); in [4] it was -25.9% (active); in [5], 0.221% (active); in [10] it was 96.7%. Moreover, the growth in [7] is -75.5% (active); in assay [9], 79.4%.
Regarding `CCN1C(=S)N(CC)C2Nn3c(s/c(=C4\C(=O)N(C)c5ccccc54)c3=O)=NC21` (centres undefined), the growth was 22.6% in assay [1]; 36.8% in assay [2]; 54.5% in assay [3]; 67.5% in [4]; 47.5% in [5]; 53.3% in assay [6]. In addition, the growth is 20.2% in [7], 48.8% in [8] and 6.63% (active) in assay [9].
Turning to `CC(=O)/C=C/c1cc2cc(Cl)ccc2[nH]c1=O`, the growth in assay [1] is 5.65% (active); in [2], 54.5%; in [3] it was 92.2%; in assay [4], 95.3%; in [5], 90.5%; in assay [10], 88.7%. In addition, the figures for the growth in assay [7], in assay [8] and in assay [9] were 84.7%, 89.7% and 100%, respectively.
For `Nc1c(C(=O)Nc2cccc([N+](=O)[O-])c2)sc2nc3c(cc12)C(O)CCC3` (centres undefined), the growth is 21% in assay [1]; 52% in assay [2]; 82.3% in [3]; 78.7% in assay [4]; 80.2% in [5]; 52.5% in assay [6]. The values for the growth in assay [7], in assay [8] and in [9] were 33.1%, 71.8% and 47.8%, respectively.
Take `C=CCOc1cccc(/C=C/C(=O)c2sc(Nc3cccnc3)nc2C)c1`: the growth in [1] was 42.4%; in assay [2], 23.1%; in assay [3], 52.6%; in assay [4] it was 108%; in assay [5], 69.5%; in assay [6], 62.9%. For the same molecule, the growth in [7] is 14.9%; in [8], 99.9%; in [9], 50.2%.
For `CCN(Cc1ccc(CN(CC)C(=O)C(Cl)(Cl)Cl)cc1)C(=O)C(Cl)(Cl)Cl`, the growth is 32.8% in assay [1]; 32.5% in assay [2]; 89.6% in assay [3]; 101% in [4]; 74.7% in assay [5]; 94.9% in [6]. Moreover, the growth was 74.4% in assay [7], 89.7% in assay [8] and 86.6% in [9].
In the case of `CCCn1c(=S)sc2c(Cl)nc(C)nc21`, the growth was 123% in assay [1]; 99.1% in [2]; 105% in assay [3]; 109% in assay [4]; 85.5% in assay [5]; 90.5% in [10]. In addition, the growth in assay [7] is 88.6%; in assay [8] it was 36.8%; in assay [9], 106%.
For `COc1ccc(OC)c(/C=C2\Oc3cc(OCCN4CCCC4)ccc3C2=O)c1`, the growth in [1] is 56.6%; in assay [2] it was 93.5%; in assay [3], 92%; in assay [4], 94.5%; in assay [5], 98.5%; in assay [6], 95.8%. In addition, the growth was 101% in assay [7], 86.4% in [8] and 86.4% in assay [9].
Take `C=C1C(=O)O[C@H]2[C@H]1CC/C(COC(=O)NCCc1cccc(OC)c1)=C\CC[C@@]1(C)O[C@@H]21`: the growth is 0.839% (active) in assay [1]; 25.1% in assay [2]; 17.4% in assay [3]; 75.1% in [4]; 39.9% in assay [5]; 90.3% in assay [10]. In addition, the growth is -20% (active) in assay [7] and 80% in [9].
On to `COc1ccc(/C=C/c2nc(N3CCOCC3)c3nc(Cl)c(Cl)cc3n2)cc1OC`, for which the growth in [1] was 83.3%; in assay [2], 98.7%; in [3], 99%; in assay [4], 109%; in assay [5], 108%; in assay [10], 105%. For the same molecule, the growth in assay [8] is 113%; in assay [9] it was 99.4%.
On to `C#CCN1C(=O)/C(=c2\sc3n(c2=O)C2C(NN=3)N(CC)C(=O)N2CC)c2ccccc21` (centres undefined), for which the growth was 10.1% in assay [1]; 18.6% in [2]; 25.4% in assay [3]; 33.5% in assay [4]; 47.5% in assay [5]; 27.6% in assay [6]. The growth is -13.6% (active) in [7], -5.36% (active) in assay [8] and -4.94% (active) in [9].
With `NC(=O)c1cccc(N2Cc3ccccc3OC3=C2C(=O)c2c(O)ccc(O)c2C3=O)c1`, the growth in assay [1] is -5.71% (active); in assay [2] it was -13.4% (active); in assay [3], -41.9% (active); in assay [4], -68.1% (active); in [5], -93.5% (active); in assay [10], 20.8%. Further, the growth is -94.2% (active) in assay [7] and 10% in assay [9].
On to `COc1ccc(/C=C/C(=O)/C=C/c2cc3ccc(Cl)cc3[nH]c2=O)cc1`, for which the growth in assay [1] is -0.34% (active); in [2], 19.9%; in assay [3], 81.4%; in assay [4], 108%; in assay [5] it was 92.9%; in assay [10], 91%. Besides, the growth is 75.4% in assay [7], 90.5% in [8] and 103% in assay [9].
With `COc1ccc([N+](=O)[O-])c(/C=C/C(=O)c2ccccn2)c1`, the growth in [1] is 26.5%; in assay [2], 52.6%; in assay [4] it was 90.5%; in [5], 72.2%; in assay [10], 96%; in [6], 60.8%. Besides, the growth is 86.1% in [7] and 91.4% in assay [8].
`COc1ccc(S(=O)(=O)N2CCN(c3cc4c(cc3F)c(=O)c(C(=O)O)cn4C3CC3)CC2)c(OC)c1`: the growth in [1] was 81.6%; in assay [2], 86.7%; in assay [3] it was 92.4%; in assay [4] it was 110%; in assay [5], 101%; in [6], 101%. Moreover, the results for the growth in [7] and in [9] were 95.8% and 102%, respectively.
For `CCCCCC/C=C\CCCCCCCCOc1ccc(CCOP(=O)(O)OCC[N+](C)(C)C)cc1`, the growth was 50.7% in assay [1]; 23.8% in assay [2]; 80.9% in assay [3]; 90.3% in [4]; 86.1% in assay [5]; 42.6% in assay [6]. The growth in assay [7] is 74.8%; in assay [8] it was 89.5%; in [9], 100%.
Consider `c1ccn2nnnc2c1`, for which the growth was 96.5% in [1]; 102% in assay [2]; 105% in [3]; 105% in assay [4]; 103% in assay [5]; 113% in assay [6]. Further, the growth in assay [7] is 70.6%; in [9], 102%.
As to `COc1cc(Br)c(OC)cc1Br`, the growth is 111% in assay [1]; 96.2% in assay [2]; 105% in assay [3]; 93% in assay [4]; 102% in assay [5]; 96.8% in assay [7]. Also, the growth in [8] is 94.1%; in [9], 95.3%.
Take `CC1(C)OC2COC3(C(=O)O)OC(C)(C)OC3C2O1` (centres undefined): the growth in [1] is 121%; in [2], 109%; in [3] it was 108%; in assay [4], 90.1%; in assay [5], 116%; in assay [6], 109%. In addition, the growth in assay [7] is 108%; in assay [8], 101%; in [9], 101%.
For `CC(C)(C)c1ccc(S(=O)(=O)Oc2ccc3c4c(c(=O)oc3c2)CCCCC4)cc1`, the growth in [1] is 31.4%; in [2] it was 40.4%; in assay [3], 77.2%; in assay [4] it was 70%; in [10], 71.4%; in assay [6] it was 68.6%. In addition, the growth in [7] was 52.7%; in assay [8], 40%; in assay [9] it was 20.1%.
As for `O=c1oc2cc(OS(=O)(=O)c3ccccc3)c(Cl)cc2c2c1CCCCCC2`, the growth in assay [1] is 63.4%; in assay [2], 75.2%; in assay [3] it was 89.2%; in assay [4], 90.1%; in assay [10], 106%; in [6], 84.3%. The values for the growth in assay [7], in assay [8] and in assay [9] were 91.3%, 88.6% and 67.4%, respectively.
On to `CCN(Cc1ccccc1)c1ccc(SC#N)cc1`, for which the growth in assay [1] is -9.48% (active); in assay [2], 80.3%; in [3], 85.9%; in [4] it was 97.2%; in assay [5], 50.5%; in [6], 103%. Moreover, the growth is 46.2% in [7] and 81.9% in assay [9].
As for `COc1ccc(S(=O)(=O)Nc2cc(/C=C\c3cc(OC)c(OC)c(OC)c3)cc(OC)c2OC)cc1OC`, the growth is 20% in assay [1]; 41% in assay [3]; 30.8% in assay [4]; 39.7% in assay [5]; 17.1% in assay [10]; 49.5% in assay [6]. The growth is -18.2% (active) in [7], 8.3% (active) in assay [8] and 12.6% in [9].
Take `CCCCCCCC/C=C\CCCCCCCCOc1ccccc1CCOP(=O)(O)OCC[N+](C)(C)C`: the growth in assay [1] is 42.4%; in [2] it was -0.933% (active); in [3], 60.3%; in assay [4], 85.1%; in [5], 80.3%; in assay [7], 56.4%. For the same molecule, the growth in assay [8] is 88%; in [9] it was 98.4%.
For the molecule `COc1cc2c3c(c(=O)oc2cc1OS(=O)(=O)c1ccc(C(F)(F)F)cc1)CCCCC3`, the growth in [1] was 58.6%; in [2] it was 84.8%; in assay [3] it was 93.8%; in assay [4] it was 79.6%; in assay [10], 83%; in [6] it was 86.7%. Further, the growth is 87.9% in assay [7], 56.4% in assay [8] and 76.3% in [9].

Source of the values: PubChem BioAssay (NCI).
